This note sets out measurements from PubChem BioAssay (EPA / NIEHS).

Assay [1] is described as follows: BSK_CASM3C_SRB: Viability Assessment in the BioMAP Diversity Plus: CASM3C Assay (AID 2283050).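 Further: total protein by SRB staining as cytotoxicity measure in parallel cultures; cells exposed to compound for 24 h.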 The conditions noted are these: primary human coronary artery smooth muscle cells.
Read-out in assay [2]: Thrombomodulin, THBD (gene 7056)
Briefly: BSK_CASM3C_Thrombomodulin: BioMAP Diversity Plus: CASM3C Assay for Thrombomodulin Biomarker Activity (AID 2283051).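 Further: thrombomodulin protein level measured by ELISA 24 h after dosing.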 Conditions: primary human coronary artery smooth muscle cells; actives raise or lower the signal.

Read-out in assay [3]: Tissue Factor, F3 (gene 2152)
Briefly: BSK_CASM3C_TissueFactor: BioMAP Diversity Plus: CASM3C Assay for Tissue Factor Biomarker Activity (AID 2283052).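 Further: cell surface tissue factor protein level read by ELISA.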 The conditions noted are these: primary human coronary artery smooth muscle cells; actives raise or lower the signal.

Read-out in assay [4]: Interferon-gamma inducible Protein 10 (IP10), CXCL10 (gene 3627)
Briefly: BSK_hDFCGF_IP10: BioMAP Diversity Plus: hDFCGF Assay for Interferon-gamma inducible Protein 10 (IP10) Biomarker Activity (AID 2283053). The conditions noted are these: primary human foreskin fibroblasts; actives raise or lower the signal. The essentials:
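ELISA read-out of IP-10 (CXCL10) from primary human skin fibroblasts, 24 h after compound addition. Gain or loss of signal versus DMSO baseline, bidirectional curve fitting.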

Read-out in assay [5]: Urokinase-type plasminogen activator receptor (uPAR), PLAUR (gene 5329)
Briefly: BSK_CASM3C_uPAR: BioMAP Diversity Plus: CASM3C Assay for Urokinase-type plasminogen activator receptor (uPAR) Biomarker Activity (AID 2283054).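 Further: cell-surface uPAR protein level quantified by ELISA.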 Conditions: primary human coronary artery smooth muscle cells; actives raise or lower the signal.

Read-out in assay [6]: Vascular cell adhesion molecule 1 (VCAM1), VCAM1 (gene 7412)
Briefly: BSK_CASM3C_VCAM1: BioMAP Diversity Plus: CASM3C Assay for Vascular cell adhesion molecule 1 (VCAM1) Biomarker Activity (AID 2283055).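 Further: VCAM-1 protein level quantified by ELISA on the cells.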 The conditions noted are these: primary human coronary artery smooth muscle cells; actives raise or lower the signal.

Read-out in assay [7]: Collagen III, COL3A1 (gene 1281)
Briefly: BSK_hDFCGF_CollagenIII: BioMAP Diversity Plus: hDFCGF Assay for Collagen III Biomarker Activity (AID 2283056). Conditions: primary human foreskin fibroblasts; actives raise or lower the signal. The essentials:
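Human foreskin primary fibroblasts were exposed to test chemicals for 24 h, after which collagen III was quantified by ELISA. Activity was fitted bidirectionally against DMSO as negative control and baseline.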

Read-out in assay [8]: Epidermal growth factor receptor (EGFR), EGFR (gene 1956)
Briefly: BSK_hDFCGF_EGFR: BioMAP Diversity Plus: hDFCGF Assay for Epidermal growth factor receptor (EGFR) Biomarker Activity (AID 2283057). The conditions noted are these: primary human foreskin fibroblasts; actives raise or lower the signal. The essentials: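 ELISA readout of EGFR on human dermal fibroblasts (primary foreskin cells), 24 h post-dosing; bidirectional curve fit vs DMSO baseline, gain or loss of signal scored.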

Read-out in assay [9]: Interleukin-8 (IL8), CXCL8 (gene 3576)
Briefly: BSK_hDFCGF_IL8: BioMAP Diversity Plus: hDFCGF Assay for Interleukin-8 (IL8) Biomarker Activity (AID 2283058). The conditions noted are these: primary human foreskin fibroblasts; actives raise or lower the signal. The procedure, abridged:
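hDFCGF human dermal fibroblasts; 24 h chemical exposure; IL-8 by ELISA; bidirectional curve fit vs DMSO baseline; gain or loss of signal scored.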

A short description of assay [10]: BSK_hDFCGF_Proliferation: Cell Proliferation Assessment in the BioMAP Diversity Plus: hDFCGF Assay (AID 2283059).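 Further: curves fitted for both rise and fall of signal versus DMSO baseline.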 The conditions noted are these: primary human foreskin fibroblasts. The essentials: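 Primary human foreskin fibroblasts, sub-confluent; […]; 10% TCA fix, 0.1% SRB stain, A560 total protein. Gain/loss fitted bidirectionally vs DMSO control.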

Where “and” joins values, the source holds several entries; their conditions need not be identical. Equal entries are not always repeated. Where a structure was tested more than once in an assay, its records may differ in their call. Calls of active or inactive are those of the source. How the source made its calls: active means hit-call score of the fitted dose curve at least 0.9, where 1 is the maximum; inactive means score below 0.9.

Consider `O=C(O)CCC(F)(F)C(F)(F)C(F)(F)C(F)(F)C(F)(F)C(F)(F)C(F)(F)F`, for which the outcome in assay [1], in assay [2], in [3], in assay [4], in assay [5] and in assay [6] was inactive. The outcome in assay [7], in assay [8], in assay [9] and in assay [10] was inactive.

Broadly, the AC50 is the concentration at which the activity in the assay is half-maximal. Turning to `O=C1C=CC(=O)N1c1ccc(Cc2ccc(N3C(=O)C=CC3=O)cc2)cc1`, the AC50 in assay [1] is 4.31 µM (active); in [3], 3.35 µM (active); in [4], 2.58 µM (active); in assay [5] it was 5.3 µM (active); in assay [6], 2.94 µM (active); in assay [7] it was 4.09 µM (active). The AC50 in assay [10] was 0.162 µM (active). Besides, the outcome in assay [2], in assay [8] and in assay [9] was inactive.

On to `CCN(CC)c1ccc(C=O)cc1`, for which the result in assay [1], in assay [2], in assay [4], in assay [5], in [6] and in [7] was inactive. Moreover, the outcome in assay [8], in [9] and in [10] was inactive. The AC50 in assay [3] was 5.46 µM (active).

`NCC(F)(F)C(F)(F)C(F)(F)C(F)(F)C(F)(F)C(F)(F)F`: the outcome in [1], in [2], in assay [3], in assay [4], in assay [5] and in assay [6] was inactive. The result in assay [7], in assay [8], in [9] and in assay [10] was inactive.

Take `Nc1cc([N+](=O)[O-])cc(Cl)c1O`: the result in [1], in assay [2], in [3], in assay [4], in assay [5] and in assay [6] was inactive. Further, the outcome in [7], in [8], in assay [9] and in assay [10] was inactive.

Turning to `Brc1nc2ccccc2s1`, the outcome in assay [1], in assay [2], in assay [3], in assay [4], in assay [5] and in assay [6] was inactive. For the same molecule, the result in assay [7], in [8] and in assay [9] was inactive. In addition, the concentration at half-maximal activity (AC50) in [10] is 31.5 µM (active).

On to `CCN(CC)c1ccc(C=O)c(O)c1`, for which the result in [1], in assay [2], in assay [3], in [4], in [5] and in assay [6] was inactive. Besides, the result in assay [7], in [8] and in assay [9] was inactive. Besides, the AC50 in assay [10] is 30.4 µM (active).

For `O=C(O)C(F)(F)C(F)(F)C(F)(F)C(=O)O`, the result in assay [1], in assay [2], in [3], in [4], in [5] and in assay [6] was inactive. In addition, the result in [7], in assay [8], in assay [9] and in [10] was inactive.

With `CC(C)CCCC(C)CCO` (stereo unspecified), the AC50 in assay [1] was 32.2 µM (active); in [3], 29.9 µM (active); in [5], 31.3 µM (active); in assay [6], 31.9 µM (active); in assay [10] it was 32.8 µM (active). Further, the outcome in assay [2], in assay [4], in assay [7], in assay [8] and in assay [9] was inactive.

With `CCN=C1C=CC(=C(c2ccc(N(CC)CC)cc2)c2ccc(N(CC)CC)cc2)c2ccccc21`, the AC50 is 5.3 µM (active) and 5.29 µM (active) in assay [1]; 1.03 µM (active) and 1.42 µM (active) in assay [2]; 149 nM (active) and 1.21 µM (active) in assay [3]; 1.52 µM (active) and 1.32 µM (active) in [4]; 3.87 µM (active) and 3.2 µM (active) in assay [5]; 5.39 µM (active) and 2.81 µM (active) in assay [6]. The AC50 is 1.15 µM (active) and 1.3 µM (active) in assay [7]; 2.89 µM (active) and 2.29 µM (active) in assay [9]; 180 nM (active) and 151 nM (active) in assay [10]. In addition, in assay [8], the outcome was inactive.

Regarding `OCC(F)(F)C(F)(F)C(F)(F)CO`, the result in assay [1], in assay [2], in assay [3], in assay [4], in assay [5] and in assay [6] was inactive. Besides, the outcome in assay [7], in assay [8], in assay [9] and in assay [10] was inactive.

For `CC1=CC2C3C=CC(C3)C2C1C` (stereo unspecified), the result in assay [1], in assay [2], in [3], in [4], in assay [5] and in assay [6] was inactive. Besides, the outcome in assay [7], in assay [8] and in assay [9] was inactive. The AC50 in assay [10] was 28.2 µM (active).

`O=C(Cl)C(F)(F)C(F)(F)C(F)(F)C(F)(F)C(F)(F)C(F)(F)C(F)(F)F`: the outcome in assay [1], in assay [2], in [3], in [4], in [5] and in [6] was inactive. The outcome in [7], in assay [8], in assay [9] and in assay [10] was inactive.

Regarding `OCC(F)(F)C(F)(F)C(F)(F)C(F)(F)C(F)(F)C(F)(F)CO`, the result in assay [1], in [2], in assay [3], in assay [4], in [5] and in [6] was inactive. Besides, the result in assay [7], in [8], in assay [9] and in [10] was inactive.

On to `NS(=O)(=O)C(F)(F)C(F)(F)C(F)(F)C(F)(F)C(F)(F)C(F)(F)F`, for which the result in assay [1], in assay [2], in assay [3], in assay [5], in assay [6] and in assay [7] was inactive. Also, the outcome in [8] and in assay [9] was inactive. Also, the AC50 is 37.3 µM (active) and 28.8 µM (active) in assay [4]; 50.8 µM (active) and 50.6 µM (active) in [10].

As for `COC(F)(C(F)F)C(F)(F)F` (stereo unspecified), the outcome in [1], in assay [2], in assay [3], in assay [4], in assay [5] and in assay [6] was inactive. Moreover, the outcome in assay [7], in [8], in assay [9] and in assay [10] was inactive.

In the case of `O=S(=O)(Cl)C(F)(F)C(F)(F)C(F)(F)C(F)(F)C(F)(F)C(F)(F)C(F)(F)C(F)(F)F`, the result in [1], in [2], in assay [3], in assay [4], in [5] and in assay [6] was inactive. The outcome in assay [7], in [8], in [9] and in assay [10] was inactive. The AC50 in assay [10] was 7.61 µM (active).
